Experimental findings from PubChem BioAssay (EPA / NIEHS) are described below.

Inconclusive results are not listed. Active and inactive are the calls of the source. Rule for the calls, unless noted: active = hit-call score of the fitted dose curve at least 0.9, where 1 is the maximum; inconclusive = response in the unintended direction; inactive = score below 0.9.

Assay [1] concerns SRY-box transcription factor 2 (SOX2) Protein Expression, Deisenroth Lab, SOX2 (gene 6657). Put plainly: CCTE_Deisenroth_DEVTOX-GLR_legacy_Sox2: (Legacy) CCTE's DevTox GLR-Endo Assay Evaluation of SRY-box transcription factor 2 (SOX2) Protein Expression, Deisenroth Lab (AID 2284346; active = hit-call score of the fitted dose curve at least 0.9, where 1 is the maximum; inactive = score below 0.9). The essentials: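 hPSC RUES2-GLR, 384-well; 24 h seed → 48 h endoderm differentiation, 2 doses q24h, 1 nM–200 uM. Fix, nuclear dye, 5 fields/well. Sox2+ cells/cell count; cell positive if >5x BMAD over endoderm ctrl; gain direction vs DMSO.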

Assay [2] relates to SRY-box transcription factor 17 (SOX17) Protein Expression, Deisenroth Lab, SOX17 (gene 64321). Put plainly: CCTE_Deisenroth_DEVTOX-GLR_Endo_SOX17: CCTE's DevTox GLR-Endo Assay Evaluation of SRY-box transcription factor 17 (SOX17) Protein Expression, Deisenroth Lab (AID 2284413; active = hit-call score of the fitted dose curve at least 0.9, where 1 is the maximum; inactive = score below 0.9). The essentials:
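Seed RUES2-GLR cells 24 h; start endoderm differentiation; dose at 0 and 24 h (1 nM - 200 uM, 10 points); fix at 48 h, stain nuclei, image 5 fields/well; compute SOX17+/total cells vs 0.2% DMSO.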

For assay [3], the system named is Brachyury (BRA) Protein Expression, TBXT (gene 6862). Put plainly: CCTE_Deisenroth_DEVTOX-GLR_Endo_BRA: CCTE's DevTox GLR-Endo Assay Evaluation of Brachyury (BRA) Protein Expression, Deisenroth Lab (AID 2284417; active = hit-call score of the fitted dose curve at least 0.9, where 1 is the maximum; inactive = score below 0.9). The essentials: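 RUES2-GLR pluripotent cells differentiated 48 h with two chemical exposures 24 h apart, 10-point range 1 nM - 200 uM. Percentage of BRA+ cells per total count by high-content imaging, minus 0.2% DMSO control.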

A short description of assay [4]: CCTE_Deisenroth_DEVTOX-GLR_Endo_CellCount: Viability Assessment in CCTE's DevTox GLR-Endo Assay, Deisenroth Lab (AID 2284420; active = hit-call score of the fitted dose curve at least 0.9, where 1 is the maximum; inactive = score below 0.9). The essentials:
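Measured 48 h after dosing: fluorescent nuclei counted by imaging in human RUES2-GLR cells under defined differentiation media, tested at 1 nM - 200 uM. Values are percent cell-count change relative to 0.2% DMSO.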

Assay [5] has as its system SRY-box transcription factor 2 (SOX2) Protein Expression, Deisenroth Lab, SOX2 (gene 6657). Put plainly: CCTE_Deisenroth_DEVTOX-GLR_Pluri_SOX2: CCTE's DevTox GLR-Pluri Assay Evaluation of SRY-box transcription factor 2 (SOX2) Protein Expression, Deisenroth Lab (AID 2284428; active = hit-call score of the fitted dose curve at least 0.9, where 1 is the maximum; inactive = score below 0.9). The procedure: CCTE_Deisenroth_DEVTOX-GLR_Pluri assay is a cell-based, multiplex-readout assay that uses RUES2-GLR, a human pluripotent cell line, with measurements taken at 48 hours after chemical dosing in a 384-well microplateCCTE_Deisenroth_DEVTOX-GLR_Pluri_SOX2 is 1 of 4 assay components calculated from the CCTE_Deisenroth_DEVTOX-GLR_Pluri assay and it measures an the percentage of cells in an pluripotent state. Using a type of inducible fluorescent protein reporter, gain-of-signal activity can be used to understand changes in gene expression with fluorescent microscopy. The percentage of SOX2+ cells are determined by calculating the number of SOX2+ cells divided by the cell count. To generalize the intended target to other relatable targets, this assay component is annotated to the transcription factor intended target family, where the subfamily is SRY-related HMG-box.Data from the assay component CCTE_Deisenroth_DEVTOX-GLR_Pluri_SOX2 was analyzed as 1 assay endpoint. The endpoint is the percent change in the SOX2+ cell population relative to the 0.2% DMSO control in the CCTE_Deisenroth_DEVTOX-GLR_Pluri assay. Furthermore, this assay endpoint can be referred to as a primary readout, because this assay has produced multiple assay endpoints where this one serves as a measure of […].
(§1) All assay protocols are aligned to the DevTox GLR-Endo assay workflow. […]

For assay [6], the system named is Brachyury (BRA) Protein Expression, Deisenroth Lab, TBXT (gene 6862). Put plainly: CCTE_Deisenroth_DEVTOX-GLR_Pluri_BRA: CCTE's DevTox GLR-Pluri Assay Evaluation of Brachyury (BRA) Protein Expression, Deisenroth Lab (AID 2284429). As for the experimental part: CCTE_Deisenroth_DEVTOX-GLR_Pluri assay is a cell-based, multiplex-readout assay that uses RUES2-GLR, a human pluripotent cell line, with measurements taken at 48 hours after chemical dosing in a 384-well microplateCCTE_Deisenroth_DEVTOX-GLR_Pluri_BRA is 1 of 4 assay components calculated from the CCTE_Deisenroth_DEVTOX-GLR_Pluri assay and it measures an the percentage of cells in an mesoderm state. Using a type of inducible fluorescent protein reporter, gain-of-signal activity can be used to understand changes in gene expression with fluorescent microscopy. The percentage of BRA+ cells are determined by calculating the number of BRA+ cells divided by the cell count. To generalize the intended target to other relatable targets, this assay component is annotated to the transcription factor intended target family, where the subfamily is T-box protein.Data from the assay component CCTE_Deisenroth_DEVTOX-GLR_Pluri_BRA was analyzed as 1 assay endpoint. The endpoint is the percent BRA+ cell population minus the 0.2% DMSO control in the CCTE_Deisenroth_DEVTOX-GLR_Pluri assay. Furthermore, this assay endpoint can be referred to as a secondary readout, because this assay has produced multiple assay endpoints where this one serves as a measure of mesoderm differentiation.
as §1

The next assay has as its system SERPINA7 (gene 6906). The assay can be described thus: CCTE_GLTED_hTBG: CCTE's human Thyroxine-binding Globulin (TBG) Inhibition Assay, Great Lakes Toxicology and Ecology Division (GLTED) Lab (AID 2284343).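 Note: active chemicals lower fluorescence versus DMSO baseline by displacing probe.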 An outline of the steps: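 Measures how far test chemicals displace ANSA bound to purified human TBG. The read-out is fluorescence at 380 nm excitation and 475 nm emission, taken after 2 h of incubation.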

A short description of assay [7]: CCTE_Deisenroth_H295R-HTRF_384WELL_ESTRADIOL: CCTE's H295R-HTRF Assay Evaluation of Estradiol Concentration, Deisenroth Lab (AID 2284361; active = hit-call score of the fitted dose curve at least 0.9, where 1 is the maximum; inactive = score below 0.9). The following applies: actives raise or lower the signal. The essentials: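 H295R cells exposed 48 h to chemicals at 0.001 - 100 uM final (nine points, triplicate); estradiol in conditioned medium measured by HTRF immunoassay, fitted bidirectionally versus DMSO. Viability by CellTiter-Glo on same plates.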
In general terms: Time-resolved FRET reads energy transfer from a long-lived donor to a nearby acceptor.

The nature of assay [8]: CCTE_Deisenroth_H295R-HTRF_384WELL_TESTOSTERONE: CCTE's H295R-HTRF Assay Evaluation of Testosterone Concentration, Deisenroth Lab (AID 2284373; active = hit-call score of the fitted dose curve at least 0.9, where 1 is the maximum; inactive = score below 0.9). The following applies: actives raise or lower the signal. The essentials:
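H295R cells were acclimated 24 h, then exposed 48 h to nine concentrations (0.001–100 uM final) in technical triplicate, n=5. Testosterone in conditioned medium was measured by HTRF (em 620/665 nm). Fitting was bidirectional versus DMSO; CellTiter-Glo viability ran on the same plates.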

Assay [9] is described as follows: CCTE_Deisenroth_H295R-HTRF_384WELL_CTOX: Cytotoxicity Assessment in CCTE's H295R-HTRF Assay, Deisenroth Lab (AID 2284380). As for the experimental part:
CCTE_Deisenroth_H295R-HTRF_384WELL assay is a cell-based, multiplex-readout assay that uses H295R, a human adrenocortical carcinoma cell line, with measurements taken at 48 hours after chemical dosing in a 384-well microplateCCTE_Deisenroth_H295R-HTRF_384WELL_CTOX is one of 3 assay components measured in the CCTE_Deisenroth_H295R-HTRF_384WELL assay (2 hormones and 1 viability components). It is designed to make measurements of adenosine triphosphate (ATP), a form of viability reporter, as detected with luminescence intensity signals by CellTiter-Glo 2.0 cytotoxicity assay technology.This assay endpoint, CCTE_Deisenroth_H295R-HTRF_384WELL_CTOX, was analyzed in the positive fitting direction relative to DMSO as the negative control and baseline of activity. Using a type of viability reporter, loss-of-signal activity using CellTiter-Glo 2.0 technology was used to understand viability in the H295R cell line at 48hr of chemical exposure. To generalize the intended target to other relatable targets, this assay endpoint is annotated to the cell cycle intended target family, where the subfamily is cytotoxicity
Standard operating procedures for the cell culture medium, maintenance, expansion, and cryopreservation of the NCI-H295R adrenocortical carcinoma adherent cell line were adopted directly from guideline specifications (EPA 2011, OECD 2011). The assay workflow follows a three-day protocol consistent with the paradigm defined in OECD TG 456 and U.S. EPA OCSPP Guideline 890.1550. On day 0, cells are plated in 384-well microplates and acclimated for 24 hours. On Day 1, test chemicals are dispensed into separate 384-well microplates in a nine-point 2X dilution series (0.002 - 200 uM). Without aspirating the growth medium on the assay plates, test chemical suspension is dispensed to achieve a final 1X nominal concentration. Each chemical is run in technical triplicate at a final dilution series of 0.001 - 100 uM. On Day 3, following a 48-hour incubation period with test chemical, the conditioned medium samples are collected and transferred to 384-well sample storage plates. HTRF direct immunoassay technology is employed to detect E2 and T analytes in H295R conditioned medium. HTRF assays for E2 and T are performed with matched conditioned medium samples according to the manufacturer's protocol. Fluorescent endpoint measurements are conducted with a microplate reader equipped with an HTRF-compatible filter set (ex: 320 (10) […]; em: 620 (10) and 665 (10) nM). A multiplexed cell viability assay is implemented on the same plates used for chemical testing using the Promega CellTiter-Glo 2.0 assay. In this homogenous assay format, cells are lysed in the presence of a thermostable luciferase to generate a luminescent signal that is directly proportional to the amount of ATP present, providing an indirect indication of cytotoxicity in the sample. After collecting conditioned medium samples on Day 3, the viability assay is immediately performed and luminescence readings measured on a microplate reader. A total of five experimental replicates is conducted for each chemical (n=5).

On to `COC(=O)c1ccccc1C(=O)OC`, for which the result in assay [1], in [2], in assay [3], in [4], in assay [5] and in assay [6] was inactive.

Broadly, the AC50 is the concentration giving half of the maximal activity seen. In the case of `Cc1cc(Cl)ccc1OCC(=O)O`, the half-maximal activity concentration (AC50) with SERPINA7 (gene 6906) is 59.6 µM (active).

For the molecule `Oc1ccccc1-c1ccccc1`, the AC50 with SERPINA7 (gene 6906) was 28.1 µM (active).

For `C#CCOS(=O)OC1CCCCC1Oc1ccc(C(C)(C)C)cc1` (stereo unspecified), the AC50 in the assay with SERPINA7 (gene 6906) was 25.2 µM (active).

Regarding `Fc1ccc(Oc2ccnc3cc(Cl)cc(Cl)c23)cc1`, in the assay with SERPINA7 (gene 6906), the AC50 was 8.16 µM (active).

As for `Cc1ccc(-c2c(Cl)nc(C#N)n2S(=O)(=O)N(C)C)cc1`, the AC50 with SERPINA7 (gene 6906) was 33.1 µM (active).

Turning to `COc1nc(NC(C)C)nc(NC(C)C)n1`, the AC50 in assay [7] is 34.6 µM (active). Moreover, the molecule was classed as inactive in [8] and in assay [9].

Regarding `CCCCNC(=O)n1c(NC(=O)OC)nc2ccccc21`, the outcome in assay [7] and in assay [8] was inactive. In assay [9], the AC50 is 5.92 µM (active).

For `CCCCC(CC)COC(=O)c1ccccc1C(=O)OCC(CC)CCCC` (stereo unspecified), the molecule was called inactive in assay [7], in assay [8] and in assay [9].

In the case of `CCCN(CCC)c1c([N+](=O)[O-])cc(S(N)(=O)=O)cc1[N+](=O)[O-]`, the AC50 in the assay on SERPINA7 (gene 6906) is 5.43 µM (active).

Consider `OC(c1ccc(Cl)cc1)(c1cncnc1)c1ccccc1Cl` (stereo unspecified), for which the AC50 in the assay with SERPINA7 (gene 6906) is 36.5 µM (active). Besides, the call in [7], in [8] and in assay [9] was inactive.

For the molecule `CCNc1nc(Cl)nc(NC(C)C)n1`, in assay [7], the concentration at half-maximal activity (AC50) was 9.8 µM (active). The outcome in [8] and in [9] was inactive.

For `N#Cc1nn(-c2c(Cl)cc(C(F)(F)F)cc2Cl)c(N)c1S(=O)C(F)(F)F` (stereo unspecified), the half-maximal activity concentration (AC50) in the assay on SERPINA7 (gene 6906) is 24.6 µM (active).

Consider `CCCCOC(=O)c1ccccc1C(=O)OCCCC`, for which, in the assay on SERPINA7 (gene 6906), the concentration at half-maximal activity (AC50) was 11.4 µM (active).

Take `CCOc1cc(Oc2ccc(C(F)(F)F)cc2Cl)ccc1[N+](=O)[O-]`: in the assay with SERPINA7 (gene 6906), the half-maximal activity concentration (AC50) was 4.86 µM (active).
